The values below come from PubChem BioAssay (NCI).

What all share (assay): NCI-60 one-dose screen, 48 h (100 = growth as untreated, 0 = no growth, -100 = all killed)
Conditions in all cases: 10 µM

Assay [1] has as its system DU-145 prostate.
The test system of assay [2] is K-562 leukemia.
Assay [3] concerns MALME-3M melanoma.
The subject of assay [4] is MDA-MB-231 breast.
Assay [5] has as its system RXF 393 renal.
For assay [6], the system named is SF-268 CNS.
Assay [7] deals with SF-295 CNS.
In assay [8] the test system is SF-539 CNS.
For assay [9], the system named is UACC-257 melanoma.
Assay [10] has as its system M14 melanoma.

The panel holds about 83,000 compounds, 20% with a hit somewhere; the sample as a whole holds those more often.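 Plates (96-well) were seeded with cells, treated with compound at one concentration, and incubated for 48 hours before percent growth was determined.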 Values without a mark were called inactive. Activity calls are given as the source filed them. How the source made its calls: active means growth percent below 10; inactive means the rest.

With `Cc1nn(-c2ccc(-c3ccc(OC(F)(F)F)cc3)cc2)c2nc(Cc3ccccc3)nc(N)c12`, the growth is 75.5% in [1]; 63.7% in assay [2]; 83.8% in [3]; 48.3% in assay [4]; 77.9% in assay [5]; 54.3% in [6]. Further, the growth in [7] is 47.7%; in assay [8] it was 80.3%; in [9], 78.8%; in [10], 69%.

For the molecule `O=C(CCCCNC(=O)c1nc(-c2ccccc2)n(-c2ccccc2)n1)NO`, the growth in assay [1] was 98.6%; in assay [2] it was 81.7%; in assay [3] it was 23.5%; in assay [4] it was 86.2%; in [5], 84.2%; in [6], 90.1%. The growth in [7] is 93.6%; in assay [8], 65.1%; in assay [10] it was 66.8%.

As to `CN1CCc2c(sc3nc4n(-c5ccc(Cl)cc5)cnn4c(=O)c23)C1`, the growth in assay [1] is 110%; in assay [2], 106%; in [3], 97%; in [4] it was 98.7%; in assay [5], 122%; in assay [6], 95.6%. The growth in [7] was 102%; in assay [8], 106%; in assay [10] it was 96.8%.

Turning to `Cc1c2cnccc2c(C)c2c1c1cc(O)ccc1n2C(C)C`, the growth was 12.1% in [1]; 16.9% in assay [2]; -17.9% (active) in assay [3]; 9.51% (active) in assay [4]; -39.5% (active) in assay [5]; 9.03% (active) in assay [6]. In addition, the growth in assay [7] is 34.5%; in assay [8], 7.2% (active); in assay [10], -19% (active).

As to `CCCCN(CCCC)C(=O)[C@H](CC)[C@@H]1CC[C@@H](C)[C@@H]([C@H](C)[C@@H](O)[C@@H](C)C(=O)[C@H](CC)C2O[C@]3(C=C[C@@H](O)[C@]4(CC[C@@](C)([C@H]5CC[C@](O)(CC)[C@H](C)O5)O4)O3)[C@H](C)C[C@@H]2C)O1` (some centres undefined), the growth in [1] is 35.4%; in [2] it was 14.1%; in assay [3], -15.8% (active); in assay [4], -25.3% (active); in assay [5], -3.81% (active); in assay [6], 19.6%. Moreover, the growth was -10.4% (active) in assay [7], 16.9% in [8], 0.418% (active) in assay [9] and 14.2% in [10].

Consider `COc1cc(C(=O)/C(C)=C/c2c[nH]c3ccccc23)cc(OC)c1OC`, for which the growth in assay [1] is 2.39% (active); in assay [2], 14.3%; in [3] it was 68.1%; in assay [4] it was 16.1%; in assay [5], 46.2%; in assay [6], 26.8%. Further, the growth was 12.4% in [7], -3.72% (active) in [8] and -1.18% (active) in assay [10].

On to `Nc1ccc(-c2cccs2)cc1NC(=O)c1ccc(CCCC(=O)Nc2ccc(C3CC3N)cc2)cc1` (centres undefined), for which the growth in assay [1] was 84.6%; in assay [2] it was -30.7% (active); in [3], 75.1%; in assay [4], 47.1%; in [5], 77%; in assay [6], 104%. Moreover, the figures for the growth in assay [7], in assay [8] and in assay [10] were 84%, 77% and 70.8%, respectively.

For the molecule `COc1cc(-c2csc(NC(=O)Nc3ccc(Cl)c(C(F)(F)F)c3)n2)cc(OC)c1OC`, the growth in assay [1] was 14.4%; in assay [2], 14.2%; in assay [3] it was -28.1% (active); in assay [4], -32.2% (active); in assay [5] it was -6.49% (active); in assay [6], 21.3%. Also, the growth was -34.7% (active) in [7], 5.05% (active) in [8] and -4.86% (active) in [10].

In the case of `COc1cccc(C2C(C#N)=C(N)Oc3cc(N)ccc32)c1` (centres undefined), the growth in assay [1] was 10.6%; in assay [2], 11.9%; in assay [3] it was 51.9%; in [4] it was 48.8%; in assay [5], -7.34% (active); in assay [6] it was 47.1%. The growth in assay [7] was 5.3% (active); in assay [8], 4.8% (active); in assay [9] it was 47.2%; in [10], 10.9%.

As to `CCn1c(SCc2ccc(C)cc2)nnc1-c1nn(-c2ccc(Cl)cc2Cl)c(-c2ccc(Cl)cc2)c1C`, the growth was 23.4% in assay [1]; 8.88% (active) in assay [2]; 7.8% (active) in assay [3]; 5.05% (active) in [4]; 8.71% (active) in assay [5]; 22.8% in assay [6]. Also, the growth in [7] is 9.65% (active); in assay [8], 19.8%; in assay [10] it was 12.3%.

Turning to `CCCCCCCCCCCCCCCCCC[n+]1ccc2c(C)c3c(c(C)c2c1)c1cc(O)ccc1n3CC`, the growth in [1] was 40.4%; in assay [2], 9.4% (active); in assay [3] it was -55.2% (active); in assay [4] it was 19%; in assay [5], -7.68% (active); in [6], 4.77% (active). The figures for the growth in assay [7], in assay [8] and in assay [10] were -1.22% (active), -21.2% (active) and -2.39% (active), respectively.

For the molecule `Nc1nc(-c2cccnc2)nc2c1sc(=S)n2-c1ccccc1`, the growth in assay [1] was 103%; in [2] it was 106%; in [3] it was 112%; in assay [4], 65.2%; in assay [5] it was 100%; in assay [6] it was 96%. In addition, the growth is 111% in [7], 103% in assay [8] and 106% in assay [10].

On to `C#CCOc1c(OC)cc(C(=O)/C(C)=C/c2cccc(N=[N+]=[N-])c2)cc1OC`, for which the growth was 11.7% in assay [1]; 14.4% in assay [2]; 54.7% in assay [3]; 30.5% in assay [4]; -8.56% (active) in [5]; 42.6% in [6]. In addition, the growth in assay [7] is 8.17% (active); in assay [8], -12.5% (active); in assay [10] it was 5.53% (active).

Regarding `Cc1noc(C)c1CSc1ccccc1C(=O)N1CCN(c2cccc(C(F)(F)F)c2)CC1`, the growth in [1] is 95.7%; in assay [2], 52.8%; in [3], 84.5%; in assay [4] it was 65.7%; in assay [5] it was 99.8%; in [6] it was 95.3%. Moreover, the values for the growth in assay [7], in assay [8] and in assay [10] were 75.2%, 87.4% and 71.6%, respectively.
